Test results taken from PubChem BioAssay AID1321 (The Scripps Research Institute Molecular Screening Center, 2008).
Among all 220,000 compounds or so, about 2,600 (1.2%) were called active.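 How the source made its calls: active means activation above the mean of all tested compounds plus 3 SD, set per screening run (cut at about 8.8% in these data); inactive means the rest.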 Many of the other results were omitted from the sample, so actives are more common in it than they were.

The molecules below were run against Wee1-like protein kinase (Homo sapiens) (UniProt P30291) (assay: compounds stabilizing Wee1-luciferase fusion – cell-based, HeLa, Wee1K328M-luciferase, luminescence, primary screen (AID 1321;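 further: cells exposed to compound for 20 h before luminescence read; 0% = DMSO alone and 100% = MG132 at 30 µM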)). Settings: HeLa Luc-Wee1K328M stability, at 5 µM, active compounds read high, 100% = proteasome inhibitor MG132 effect.

Compound | reporter increase
O=C(NC(=O)c1ccccc1N1CCCCC1)Nc1ccc(Br)cc1 | -1.56% (inactive)
COc1ccc(NS(=O)(=O)c2ccc(N3CCOCC3)c(NC(=O)c3ccccc3Br)c2)cc1 | 0.37% (inactive)
CN(CC(=O)Nc1ccc(F)cc1)CC(=O)Nc1ccc(Cl)c(S(=O)(=O)N2CCOCC2)c1 | -2.59% (inactive)
CCN(CC)c1ccc(NC(=O)c2ccc(Cl)nc2)cc1 | 10.4% (active)
Cc1cccc(-[n+]2c(-c3cccc(Br)c3)[nH]c3nc4ccccc4nc32)c1 | 1.73% (inactive)
COc1ccccc1OCc1nc2ccccc2s1 | 10.1% (active)
Cc1cccc(C(=O)c2cccc(C)c2)c1 | -0.47% (inactive)
O=C(CC1CCCCC1)NCc1ccc(F)cc1 | 8.97% (active)
COC(=O)CN(C(=S)Nc1ccc(Cl)cc1)C1CC(=O)N(c2ccc(OC)cc2)C1=O (configuration not stated) | 0.7% (inactive)
O=C1/C(=C/c2coc3ccc(O)cc3c2=O)SC(=S)N1c1ccccc1 | -0.03% (inactive)
CCCC(=O)Nc1ccc2c(c1)nc(CCNC(=O)c1ccco1)n2C | 1.75% (inactive)
COc1cc(N2C(=O)CC3(CCCC3)CC2=O)cc(OC)c1OC | -3.15% (inactive)
Cc1ccc(C(=O)OC(C)CN2CCOCC2)cc1 (configuration not stated) | 2.34% (inactive)
CCOc1ccc(-n2cnc3c(=O)[nH]c(N)nc32)cc1 | -1.45% (inactive)
COc1ccc(CS(=O)/C(Cl)=C(/Cl)C(=O)Nc2ccc(OC)nc2)cc1 (configuration not stated) | 17.4% (active)
O=c1c(/C=N/O)coc2ccc(Cl)cc12 | 13.3% (active)
CCn1nc(C(=O)OCC(=O)N2c3ccccc3CC2C)c2ccccc2c1=O (configuration not stated) | -0.36% (inactive)
CCN(CC)CCNCC(=O)Nc1ccc(Oc2ccccc2)cc1 | 2.79% (inactive)
COc1cccc(OCC(=O)Nc2ccccc2C(N)=O)c1 | 0.36% (inactive)
Cc1ccc(NC(=S)N2CCCC(c3ccccc3)=N2)cc1 | -4.54% (inactive)
CN(CCC1CCOCC1)Cc1cn[nH]c1-c1ccc(-c2ccccc2)cc1 | -2.58% (inactive)
COc1cccc(-c2nc3cc(C)ccc3o2)c1 | 1.41% (inactive)
O=C(CCNc1n[nH]c(=O)[nH]c1=O)N/N=C\c1ccc(Br)cc1 | -1.51% (inactive)
C/C(O)=C\c1nc(=O)c2c(C)cc(C)nc2n1-c1ccccc1 | -1.67% (inactive)
Cc1ccc(/C=N/NC(=O)CSc2ccccn2)o1 | 3.47% (inactive)
CC(=O)c1cc(C#N)c(SCC(=O)C(C)(C)C)nc1C | 0.58% (inactive)
CN(C)S(=O)(=O)c1cc(NC(=O)CN2C(=O)NC3(CCCc4ccccc43)C2=O)ccc1Cl (configuration not stated) | -2.38% (inactive)
